Laboratory results: PubChem BioAssay AID720650 (Broad Institute, 2013)
Unmarked numbers belong to inactive results. Activity calls are given as the source filed them. No rule for the calls is given here.

Assay: Biochemical counterscreen for C difficile toxins, absence of UDPG, inhibitor dose response (AID 720650)
Details: series mostly up to 19.5 µM

Question: Which AC50 does the source give for `COc1cc(O)ccc1C(=O)CCc1ccc(O)cc1` here?
Answer: 10.7 µM (active)

Question: Which AC50 does the source give for `COc1ccc(C2=NS(=O)(=O)N(C)C(C(=O)NC(C)c3ccccc3)=C2)cc1OC` (configuration not stated) here?
Answer: inactive

Question: With `NC(=O)Nc1ccc(Nc2ccccc2)cc1` as the compound, how does the AC50 read?
Answer: > 39 µM

Question: With `C[C@H]1CN([C@@H](C)CO)S(=O)(=O)c2ccc(-c3ccncc3)cc2O[C@@H]1CN(C)Cc1ccc(Oc2ccccc2)cc1` as the compound, how does the AC50 read?
Answer: inactive

Question: For `CC1CCCN(C(=S)Nc2ccc(F)cc2)C1` (configuration not stated), which AC50 is on record?
Answer: inactive

Question: With `CNC(=O)C1CCN(S(=O)(=O)c2c(C)noc2/C=C/c2cccc(C)c2)CC1` as the compound, how does the AC50 read?
Answer: inactive

Question: For `COc1cc(/C=C2\SC(=S)N(NC(=O)c3cccc(O)c3)C2=O)ccc1O`, which AC50 is on record?
Answer: inactive

Question: Which AC50 does the source give for `S=c1[nH]nc(-c2ccccn2)n1/N=C/c1ccc(Cl)cc1` here?
Answer: inactive

Question: For `CCOC(=O)c1nnn(-c2nonc2N)c1-c1ccccc1Cl`, which AC50 is on record?
Answer: inactive

Question: With `CCNC(=O)C[C@H]1CC[C@@H]2[C@@H](COc3ccc(NC(C)=O)cc3C(=O)N2C)O1` as the compound, how does the AC50 read?
Answer: inactive

Question: For `COc1ccc(C(=O)NC(C(=O)NCc2ccccc2OC)C(C)C)cc1` (configuration not stated), which AC50 is on record?
Answer: inactive

Question: With `COc1cc2nncc(SC)c2cc1OC` as the compound, how does the AC50 read?
Answer: inactive

Question: With `Cc1cccc(/C=C/c2onc(C)c2S(=O)(=O)N2CCC(C(=O)N3CCC(C)CC3)CC2)c1` as the compound, how does the AC50 read?
Answer: inactive

Question: With `Nc1nc(CCOc2ccc(F)cc2)cs1` as the compound, how does the AC50 read?
Answer: inactive

Question: Which AC50 does the source give for `CCN(CCN(C)C)C(=O)C1CCN(S(=O)(=O)c2c(C)noc2/C=C/c2ccccc2F)CC1` here?
Answer: inactive

Question: Which AC50 does the source give for `CC(OC(=O)[C@@H](NC(=O)OCc1ccccc1)C(C)C)C(=O)Nc1ccc(N2CCOCC2)cc1` (some centres not stated) here?
Answer: inactive

Question: For `CC(C)(C)c1cc(Cl)c(O)c(NC(=S)NC(=O)c2cccnc2)c1`, which AC50 is on record?
Answer: inactive

Question: Which AC50 does the source give for `CCCSc1nc2c([nH]1)c(=O)n(C)c(=S)n2C` here?
Answer: inactive

Question: Which AC50 does the source give for `Oc1ccc(CCNc2ncnc3ccc(Cl)cc23)cc1` here?
Answer: 19.5 µM (active)

Question: Which AC50 does the source give for `C[C@H](CO)N1C[C@H](C)[C@@H](CN(C)C(=O)Nc2ccc(C(F)(F)F)cc2)Oc2ccc(NC(=O)C3CCCCC3)cc2C1=O` here?
Answer: inactive

Question: With `Cc1ccc(C2=NS(=O)(=O)N(C)C(C(=O)NCc3ccc(F)cc3)=C2)cc1` as the compound, how does the AC50 read?
Answer: inactive

Question: Which AC50 does the source give for `O=[N+]([O-])c1cc(Br)ccc1NS(=O)(=O)c1ccccc1` here?
Answer: > 39 µM
